Screening results deposited in PubChem BioAssay by National Center for Advancing Translational Sciences (NCATS).
This excerpt belongs to a sample that is enriched for hits.
HT1080 IDH1KD tx – qHTS for induction of synthetic lethality in tumor cells producing 2HG: qHTS for the HT-1080-IDH1KD cell line; HT-1080 IDH1 knockdown viability, ATP luminescence, 48 h; Potency, µM (series often up to 46.1 µM), for the others: at the highest dose activity, negative = toxicity, actives largely listed as cytotoxic; actives 2% (n = 360,000); AID 686971, 2013;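 note: potency is the fitted concentration of half-maximal effect; 0% = DMSO wells and -100% = cell-free medium wells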
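Using the IDH1-knockdown HT-1080 line run in the same batch and compound series as the NT line, viability after 48 h at 37 °C was determined by CellTiter-Glo luminescence and expressed as % activity.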
12-LOX inh – Primary qHTS assay for inhibitors of human arachidonate 12S-lipoxygenase (ALOX12): Round 2 | Polyunsaturated fatty acid lipoxygenase ALOX12 (Homo sapiens), P18054 | purified 12hLO, xylenol orange hydroperoxide absorbance | Potency, µM (highest dose often 108 µM), for inactives: top-dose activity change, negative = inhibition, usual class: inhibitors | actives 1.1% (n = 580,000) | AID 1671190, 2021; note: potency is the fitted concentration of half-maximal effect
Target sequence (P18054 whole entry, looked up): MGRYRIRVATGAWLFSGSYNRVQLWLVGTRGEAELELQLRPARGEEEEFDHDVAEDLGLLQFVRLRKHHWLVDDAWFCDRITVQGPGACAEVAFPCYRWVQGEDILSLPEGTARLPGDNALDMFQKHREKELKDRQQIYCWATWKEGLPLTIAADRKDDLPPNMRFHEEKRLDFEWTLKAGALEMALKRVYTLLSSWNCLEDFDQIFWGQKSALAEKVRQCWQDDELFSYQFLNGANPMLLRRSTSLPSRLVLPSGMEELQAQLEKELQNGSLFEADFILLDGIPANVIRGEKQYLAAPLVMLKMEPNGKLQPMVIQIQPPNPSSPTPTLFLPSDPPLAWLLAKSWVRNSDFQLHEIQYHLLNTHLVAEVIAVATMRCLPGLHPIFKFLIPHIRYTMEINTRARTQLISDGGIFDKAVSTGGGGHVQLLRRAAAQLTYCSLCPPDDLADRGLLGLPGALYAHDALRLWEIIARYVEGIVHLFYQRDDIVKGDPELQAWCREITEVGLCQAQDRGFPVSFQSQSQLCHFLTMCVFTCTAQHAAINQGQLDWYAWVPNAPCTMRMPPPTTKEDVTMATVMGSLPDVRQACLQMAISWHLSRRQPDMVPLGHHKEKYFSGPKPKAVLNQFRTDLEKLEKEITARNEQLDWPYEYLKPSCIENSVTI
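Hydroperoxide product was detected by ferrous iron/xylenol orange as the 573 to 405 nm absorbance ratio. Arachidonic acid at 40 uM (final) was turned over for 30 min at room temperature by 150 nM human 12hLO, pH 7.0 Hepes buffer, after 15 min compound preincubation.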
DT40 TDP1 no CPT – qHTS for Inhibitors of human tyrosyl-DNA phosphodiesterase 1 (TDP1): qHTS in cells in absence of CPT | actives 15% (n = 420,000) | DT40 Tdp1-/- hTDP1 cells, no CPT, ATP luminescence, 48 h | Potency, µM (highest dose often 46.2 µM), without a hit: top-dose activity change, negative = growth inhibition, hits mostly inhibitors; note: potency is the fitted concentration of half-maximal effect; nearly all actives have a fitted effect of over 55% in size
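Compound effects on proliferation are scored in DT40 Tdp1-/-;hTDP1 cells in the absence of CPT. ATP levels (CellTiter-Glo luminescence) are recorded after a ≥48 hr, 37 °C incubation.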
HT1080NT lethal – qHTS for induction of synthetic lethality in tumor cells producing 2HG: qHTS for the HT-1080-NT fibrosarcoma cell line; AID 686970, 2013; HT-1080-NT fibrosarcoma viability, CellTiter-Glo ATP luminescence, 48 h; actives 1.6% (n = 360,000); Potency, µM (titrated, usually from 46.1 µM), for the others: at the top dose activity, negative = less viability, usual class: cytotoxic;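 note: NT is the 2HG producing partner of a matched IDH1 knockdown line; potency is the fitted concentration of half-maximal effect; 0% = DMSO-treated cells and -100% = media-only wells without cells; nearly all actives have a fitted effect of over 55% in size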
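Fibrosarcoma NT cells, 750 per well in 5% FBS RPMI, were exposed to compound for 48 hours. Viability: CellTiter-Glo luminescence.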
IL1B secr inh – qHTS for Inhibitors of Inflammasome Signaling: IL-1-beta AlphaLISA Primary Screen; THP-1 LPS/ATP IL-1B secretion, AlphaLISA, 16 h; hits give low values; activity change, % at 57.5 µM; actives 4.7% (n = 360,000); AID 743279, 2014; in the data active = activity change below about -50%; inconclusive = mostly about -30% to -49%
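Secreted IL-1B measured by AlphaLISA bead assay after 16 h compound exposure of THP-1 cells; compounds (final up to 57.5 uM) added 1 h before LPS (250 ng/mL) and ATP (1.25 mM) stimulation; lower signal means less secretion.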
TDP1 cell CPT – qHTS for Inhibitors of human tyrosyl-DNA phosphodiesterase 1 (TDP1): qHTS in cells in presence of CPT; chicken DT40 Tdp1-/-;hTDP1 cells + 20 nM CPT, ATP luminescence, 48 h; Potency, µM (titrated, usually from 46.2 µM), inactives show at the highest dose activity change, negative = growth inhibition, hits mostly inhibitors; actives 12% (n = 420,000); note: potency is the fitted concentration of half-maximal effect; nearly all actives have a fitted effect of over 55% in size
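Cell growth measured by CellTiter-Glo luminescence after a minimum 48 h, 37 C compound exposure with 20 nM CPT in Tdp1-knockout DT40 cells stably expressing hTDP1, seeded 400/well; qHTS titration format.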
Active calls of the source: *; i = inactive; ? = inconclusive; / = not tested or not shown; [ ] = another dose, or the depositor's remark. Unless noted, calls come from the whole dose curve; as a rule, active = well fitted curve in the direction sought with a large enough effect; inconclusive = small, poorly fitted or top-dose-only effect, or another doubt; inactive = no such curve, though single readings can be large; an effect the other way counts as inactive or inconclusive. Unless noted, % is set by controls: 0 for no effect and ±100 for the full control effect.

SMILES | HT1080 IDH1KD tx | 12-LOX inh | DT40 TDP1 no CPT | HT1080NT lethal | IL1B secr inh | TDP1 cell CPT
C#CCNC(=O)C[C@@H]1O[C@H](CNC(=O)Nc2ccc(C)cc2)[C@@H](O)[C@H]1O | / | 4%[176 µM] | / | / | / | /
COc1cc2c3nnc(-c4ccc(F)cc4)c-3cn(Cc3cccc(F)c3)c2cc1OC | -28% | / | 2.6µM* | ? | -3 | 2.3µM*
CSc1nc2sc3c(c2c(=O)n1C1CCCCC1)CCN(C)C3 | 9% | 64% | ? | 6% | -4 | -9%
CCc1nc2c(cnn2-c2ccc(F)cc2)c(=O)n1-c1ccc(N2CCC(C)CC2)cc1 | 4% | -15% | 15µM* | 5% | 9 | 16µM*
COc1ccc([N+](=O)[O-])c2cccnc12 | / | 2% | / | / | / | /
NCC(=O)N1CCC(n2nccc2NC(=O)Nc2cccc(F)c2)CC1 | / | 5% | / | / | / | /
O=C(OCc1nc(-c2ccc(OC(F)(F)F)cc2)no1)c1ccc2c(c1)OCO2 | / | -7% | / | / | / | /
COc1ncc2nc(-c3ccc(F)cc3)c(=O)n(C)c2n1 | / | 0% | 3% | / | / | -9%
Cc1sc2ncnc(N3CCC(C(=O)Nc4ccc(S(N)(=O)=O)cc4)CC3)c2c1C | -1% | -8% | 15µM* | -19% | -8 | ?
Cc1ccc(OCC(=O)Nc2nonc2C)cc1C | / | 8% | / | / | / | /
Oc1ccc(CN2CCCCC2)nc1-c1ccccc1 | 13% | 1% | -16% | 17% | 1 | 0%
COc1ccc(C)cc1NC(=O)c1ccccc1N(C)S(=O)(=O)c1ccccc1 | -10% | 18% | 21µM* | -8% | -14 | ?
COC(=O)c1c(NC(=O)CN2C(=O)NC3(CCc4ccccc4C3)C2=O)sc2c1CCCCC2 (stereo not given) | -14% | -5% | 26µM* | -20% | 24 | 21µM*
Cc1ccccc1N=CC1=C(O)c2ccccc2C1=O | ? | -16% | 16µM* | ? | -8 | ?
COc1ccc(C(=O)N2CCC(N3C(=O)CCC3C(=O)NCc3ccccc3)CC2)c(C)c1 (stereo not given) | / | 31% | / | / | / | /
Cc1oc2ccc(O)c(CN3CCOCC3)c2c1C(=O)Nc1ccc(C(C)C)cc1 | / | 2% | 16µM* | / | / | 16µM*
CC(C(=O)N1CCNC1=O)N(C)Cc1cccc(Cl)c1 (stereo not given) | / | -1% | / | / | / | /
Cc1cc(=O)n(Cc2ccc(F)cc2Cl)c2c1c(C)nn2C | / | -30% | ? | / | / | ?
Cc1cc(C)c2oc(=O)cc(-c3cc4ccccc4o3)c2c1 | / | -15% | / | / | / | /
O=C(Cc1cccc(F)c1)N1CCC2(CC1)NC(=O)N(Cc1ccccc1)C2=O | / | -2% | / | / | / | /
CN1CCN(C(=O)Cn2ncc3c4ccccc4n(Cc4ccc(Cl)cc4)c3c2=O)CC1 | / | 9% | 10µM* | / | / | 23µM*
COc1ccccc1COCC(O)CNCCc1ccc(C(F)(F)F)cc1 (stereo not given) | -15% | ? | ? | -12% | -78* | ?
CCOc1ccc(CCN2C(=S)N([C@@H](CC(C)C)CN3CCCC3CN3C(=S)NC[C@@H]3CC(C)C)C[C@@H]2Cc2ccccc2)cc1 (stereo not given in full) | 4% | 14µM* | 18µM* | -1% | 15 | 16µM*
NC(=O)c1ccc2c(c1)S(=O)(=O)c1ccccc1C2=O | 17% | i | 16µM* | 13% | 17 | -26%
O=c1[nH]c(CSc2nc3ccccc3o2)nc2ccccc12 | / | -25% | / | / | / | /
SMILES | HT1080 IDH1KD tx | 12-LOX inh | DT40 TDP1 no CPT | HT1080NT lethal | IL1B secr inh | TDP1 cell CPT
C/C(=N\NC(=S)NC(C)C)c1ccc2c(c1)OCCO2 | -3% | ? | 6.5µM* | 10% | -79* | 1.3µM*
CC(C)C[C@H]1CNC(=S)N1CC1CCCN1C[C@H](CC(C)C)N1C[C@H](Cc2ccc(O)cc2)N(CC2CCCCC2)C1=S (stereo not given in full) | -24% | -87% | 18µM* | -23% | 0 | ?
CC(C)c1ccc(/C=C(\C#N)c2nc(-c3ccc(O)cc3)cs2)cc1 | / | ? | 2.6µM* | / | / | 3.3µM*
COc1ccccc1N1CCN(CC(=O)Nc2ccccc2C(=O)NCCc2ccccc2)CC1 | 1% | -2% | 16µM* | 2%[9.24 µM] | 14 | 15µM*
N#Cc1ccc(COC(=O)c2cccc3cccnc23)cc1 | / | 7% | / | / | / | /
Cc1cc(C(C)(C)C)cc(C)c1S(=O)(=O)N1CCN(Cn2ncc3ccccc3c2=O)CC1 | / | 54% | / | / | / | /
CCCCN1CC(c2nc3ccccc3n2Cc2cccc3ccccc23)CC1=O (stereo not given) | / | -19% | / | / | / | /
CSc1ccc(/C=[N+](\[O-])C2N(C)C(=S)SC2(C)C)cc1 (stereo not given) | / | 21% | / | / | / | /
O=[N+]([O-])c1ccc2nc(CN3CCCCC3)[nH]c2c1 | 0% | 2% | 3% | -5% | 2 | -2%
CC1(C)Cc2ccccc2C(=O)N1 | 4% | 0% | -3% | 4% | 4 | -1%
Cc1noc2ccc(-c3cnn(Cc4ccccc4)c3)nc12 | / | 21%[176 µM] | / | / | / | /
O=C(CS(=O)(=O)c1ccccc1)Nc1nnc(-c2cccs2)o1 | -9% | -1% | -17% | -8% | 6 | -15%
COc1ccc(C(=O)N/N=C/c2ccc(OC)c(OS(=O)(=O)c3ccccc3)c2)cc1 | ? | -1% | 16µM* | 2% | 0 | -60%
CCOc1ccc(N(CC(=O)Nc2ccc(C)cc2)S(=O)(=O)c2c(C)noc2C)cc1 | -6% | -21% | -27% | -16% | -11 | ?
O=[N+]([O-])c1ccc(-c2cn3ccccc3n2)cc1 | 1% | 372% | ? | -2% | ? | ?
COCCN1CCCN(C(=O)c2cccc(Cl)c2)c2ccccc21 | / | 34% | / | / | / | /
CCOC(=O)C1(Cc2ccccc2C(F)(F)F)CCN(Cc2ccc(COC)o2)CC1 | ? | -9% | 8.2µM* | ? | ? | 9.2µM*
N#Cc1c(N)n[nH]c1CCCNC(=O)c1ccc(Cn2nnc3ccccc32)cc1 | / | 48% | / | / | / | /
Cc1ccccc1NC1=C(Cl)C(=O)OC1OC(=O)c1ccccc1C (stereo not given) | ? | -16% | ? | -18% | -83* | ?
Cc1nn(-c2cccc(Br)c2)c(C)c1[C@@H]1C=C[C@@H](NS(C)(=O)=O)C1 | / | 11µM* | / | / | / | /
O=C(O)COc1cccc(NC(=O)c2ccccc2)c1 | 0% | -17% | -15% | -1% | -13 | -24%
CCc1nnc(NC(=O)CN2CCN(c3cccc(C)c3C)CC2)s1 | / | 10% | / | / | / | /
N#Cc1nc(-c2ccccc2)oc1N1CCN(C(=O)c2ccccc2F)CC1 | / | -11% | / | / | / | /
